Growth data for 9 molecules are collected here from the supplement of paper PMC9262897, “Low-cost anti-mycobacterial drug discovery using engineered E. coli” (Nature Communications, 2022).

The structures appear in SMILES notation. Structures can show the parent of a compound that is named as a salt. ± gives the standard deviation of the averaged measurements.

Common to all, as to test: growth (OD600 after 10 h); higher = more growth (less inhibition)
In test [1] the test system is E. coli TESEC Alr+ wild-type control. The note with it: compound 0.1 mM; raw OD600 reference: median of DMSO wells 0.241, cell-free background 0.041. The procedure:
(§1)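 TESEC Mtb Alr E. coli, or the Alr+ wild-type control, in 384-well plates with Prestwick library compounds at 0.1 mM and 1% DMSO, across arabinose induction levels of 1E3 to 1E7 nM. Growth is read as OD600 after 10 h at 37 °C in triplicate biological replicates.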

Test [2] relates to E. coli TESEC Mtb Alr. As to conditions: compound 0.1 mM. The procedure:
as §1

Test [3] deals with E. coli TESEC Mtb Asd. As to conditions: compound 0.1 mM. On the procedure:
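TESEC E. coli strains in which the native enzyme is deleted and replaced by arabinose-inducible Mtb Asd, DapB, CysH or TrpD, each grown in its selective medium. Strains were screened against the Prestwick library at 0.1 mM and 1% DMSO in 384-well format at low and high arabinose induction. Growth is read as OD600 after 10 h in triplicate.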

In test [4] the test system is E. coli TESEC Alr+ wild-type control. The note with it: compound 0.1 mM; raw OD600 reference: median of DMSO wells 0.49, cell-free background 0.052. The procedure: (§2)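 TESEC Mtb Alr E. coli (ΔaraC ΔtolC ΔentC Δalr ΔdadX, arabinose-inducible Mtb Alr) or the Alr+ wild-type control strain, grown in defined M9-fructose medium without D-alanine in 96-well plates with Prestwick library compounds at 0.1 mM and 1% DMSO. Low Alr induction is 0.1 µM arabinose and high induction is 10 mM arabinose.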

In test [5] the test system is E. coli TESEC Mtb Alr. The note with it: compound 0.1 mM. On the procedure:
as §2
This is another data set of the same source.

The mark [6] stands for this setting: arabinose 1000 nM, raw OD600 reference: median of DMSO wells 0.294, cell-free background 0.041.
The mark [7] stands for this setting: arabinose 10000 nM, raw OD600 reference: median of DMSO wells 0.264, cell-free background 0.041.
The mark [8] stands for this setting: arabinose 100000 nM, raw OD600 reference: median of DMSO wells 0.201, cell-free background 0.041.
Setting [9] is: arabinose 1000000 nM, raw OD600 reference: median of DMSO wells 0.193, cell-free background 0.041.
[10] abbreviates: arabinose 10000000 nM, raw OD600 reference: median of DMSO wells 0.146, cell-free background 0.041.
The mark [11] stands for this setting: arabinose induction (level): High, raw OD600 reference: median of DMSO wells 0.331, cell-free background 0.041.
Where [12] appears, read: arabinose induction (level): Low, raw OD600 reference: median of DMSO wells 0.417, cell-free background 0.041.
[13] abbreviates: arabinose 100 nM, raw OD600 reference: median of DMSO wells 0.413, cell-free background 0.052.
Where [14] appears, read: arabinose 10000000 nM, raw OD600 reference: median of DMSO wells […], cell-free background 0.052.

`Cc1ncc(C[n+]2csc(CCO)c2C)c(N)n1` [Thiamine hydrochloride]: the growth was 0.246 ± 0.0087 in test [1]; 0.295 ± 0.0076 in test [2] (setting [6]); 0.251 ± 0.0027 in test [2] (setting [7]); 0.174 ± 0.014 in test [2] (setting [8]); 0.185 ± 0.0064 in test [2] (setting [9]); 0.129 ± 0.0017 in test [2] (setting [10]). Besides, the growth in test [3] (setting [11]) came to 0.354 ± 0.062; in test [3] (setting [12]), 0.418 ± 0.062; in test [4], 0.451 ± 0.011; in test [5] (setting [13]) it was 0.42 ± 0.0059; in test [5] (setting [14]), 0.362 ± 0.02.

Take `N[C@@H]1CCCCN(c2c(F)cc3c(=O)c(C(=O)O)cn(C4CC4)c3c2Cl)C1` [Besifloxacin hydrochloride]: the growth in test [1] came out at 0.04153 ± 0.00035; in test [2] (setting [6]), 0.0427 ± 0.002; in test [2] (setting [7]), 0.0401 ± 0.00026; in test [2] (setting [8]), 0.0447 ± 0.0037; in test [2] (setting [9]), 0.0402 ± 0.00095; in test [2] (setting [10]) it was 0.0414 ± 0.0011. Moreover, the growth turned out to be 0.0501 ± 0.0019 in test [3] (setting [11]); 0.0463 ± 0.00069 in test [3] (setting [12]); 0.0537 ± 0.00057 in test [4]; 0.05447 ± 0.00045 in test [5] (setting [13]); 0.053 ± 0.0011 in test [5] (setting [14]).

Take `Brc1c(NC2=NCCN2)ccc2nccnc12` [Brimondine L-Tartrate]: the growth in test [1] turned out to be 0.209 ± 0.0033; in test [2] (setting [6]), 0.2878 ± 0.0023; in test [2] (setting [7]), 0.26 ± 0.0099; in test [2] (setting [8]), 0.187 ± 0.016; in test [2] (setting [9]), 0.172 ± 0.011; in test [2] (setting [10]), 0.152 ± 0.0034. Moreover, the growth in test [3] (setting [11]) worked out at 0.271 ± 0.038; in test [3] (setting [12]) it was 0.368 ± 0.061; in test [4] it was 0.46 ± 0.032; in test [5] (setting [13]), 0.416 ± 0.015; in test [5] (setting [14]), 0.343 ± 0.004.

Regarding `COc1cc2ncnc(Nc3ccc(F)c(Cl)c3)c2cc1OCCCN1CCOCC1` [Gefitinib], the growth in test [1] was 0.206 ± 0.013; in test [2] (setting [6]), 0.294 ± 0.019; in test [2] (setting [7]), 0.24 ± 0.0039; in test [2] (setting [8]), 0.198 ± 0.017; in test [2] (setting [9]), 0.161 ± 0.0089; in test [2] (setting [10]), 0.162 ± 0.0061. For the same molecule, the growth came to 0.261 ± 0.026 in test [3] (setting [11]); 0.454 ± 0.038 in test [3] (setting [12]); 0.496 ± 0.03 in test [4]; 0.284 ± 0.2 in test [5] (setting [13]); 0.0533 ± 0.0025 in test [5] (setting [14]).

With `CCCOc1cc(N)ccc1C(=O)OCCN(CC)CC` [Propoxycaine hydrochloride], the growth in test [1] stood at 0.229 ± 0.005; in test [2] (setting [6]), 0.289 ± 0.0076; in test [2] (setting [7]), 0.274 ± 0.01; in test [2] (setting [8]), 0.199 ± 0.034; in test [2] (setting [9]) it was 0.22 ± 0.011; in test [2] (setting [10]), 0.138 ± 0.0039. The growth in test [3] (setting [11]) worked out at 0.36 ± 0.085; in test [3] (setting [12]), 0.376 ± 0.079; in test [4], 0.487 ± 0.08; in test [5] (setting [13]), 0.41 ± 0.0052; in test [5] (setting [14]) it was 0.361 ± 0.015.

For `NC[C@@H]1O[C@@H](O[C@H]2[C@H](O)[C@@H](O[C@H]3O[C@H](CO)[C@@H](O)[C@H](N)[C@H]3O)[C@H](N)C[C@@H]2N)[C@@H](O)[C@H](O)[C@H]1O` [Kanamycin A sulfate], the growth in test [1] amounted to 0.247 ± 0.0031; in test [2] (setting [6]) it was 0.302 ± 0.013; in test [2] (setting [7]), 0.263 ± 0.0086; in test [2] (setting [8]), 0.228 ± 0.016; in test [2] (setting [9]), 0.1781 ± 0.0015; in test [2] (setting [10]) it was 0.164 ± 0.0095. Also, the growth in test [3] (setting [11]) is 0.245 ± 0.044; in test [3] (setting [12]), 0.404 ± 0.073; in test [4], 0.495 ± 0.032; in test [5] (setting [13]) it was 0.403 ± 0.008; in test [5] (setting [14]), 0.353 ± 0.014.

Turning to `CCOC(=O)C(C)(C)Oc1ccc(Cl)cc1` [Clofibrate], the growth in test [1] worked out at 0.237 ± 0.0033; in test [2] (setting [6]), 0.287 ± 0.0062; in test [2] (setting [7]) it was 0.268 ± 0.0049; in test [2] (setting [8]), 0.19 ± 0.013; in test [2] (setting [9]) it was 0.194 ± 0.0078; in test [2] (setting [10]), 0.137 ± 0.0052. For the same molecule, the growth in test [3] (setting [11]) worked out at 0.279 ± 0.041; in test [3] (setting [12]), 0.415 ± 0.043; in test [5] (setting [13]), 0.4111 ± 0.0031; in test [5] (setting [14]), 0.325 ± 0.0033.

For `CC(=O)OCC(=O)[C@@]12N=C(C)O[C@@H]1C[C@H]1[C@@H]3CCC4=CC(=O)C=C[C@]4(C)[C@H]3[C@@H](O)C[C@@]12C` [Deflazacort], the growth in test [1] turned out to be 0.151 ± 0.011; in test [2] (setting [6]), 0.213 ± 0.009; in test [2] (setting [7]), 0.256 ± 0.0029; in test [2] (setting [8]), 0.193 ± 0.02; in test [2] (setting [9]) it was 0.168 ± 0.0053; in test [2] (setting [10]), 0.1533 ± 0.00035. For the same molecule, the growth in test [3] (setting [11]) amounted to 0.323 ± 0.083; in test [3] (setting [12]), 0.396 ± 0.032; in test [4], 0.48 ± 0.068; in test [5] (setting [13]), 0.394 ± 0.0082; in test [5] (setting [14]), 0.347 ± 0.0046.

On to `O=C(O)COCCN1CCN(C(c2ccccc2)c2ccc(Cl)cc2)CC1` (configuration not stated) [Cetirizine dihydrochloride], for which the growth in test [1] turned out to be 0.21 ± 0.0098; in test [2] (setting [6]) it was 0.275 ± 0.0074; in test [2] (setting [7]), 0.25 ± 0.006; in test [2] (setting [8]), 0.218 ± 0.017; in test [2] (setting [9]) it was 0.183 ± 0.0077; in test [2] (setting [10]), 0.14 ± 0.0034. In addition, the growth amounted to 0.223 ± 0.017 in test [3] (setting [11]), 0.273 ± 0.045 in test [3] (setting [12]), 0.41 ± 0.014 in test [5] (setting [13]) and 0.349 ± 0.022 in test [5] (setting [14]).
